# Laboratory results taken from the supplement of paper PMC11732987, “Enantioselective OTUD7B fragment discovery through chemoproteomics screening and high-throughput optimisation” (Communications Chemistry, 2025).
# A number with no mark means an inactive call.
# Tests used:
# Experiment in all cases: log2 ratio of Biotin-Ahx-Ub-VS probe labelling (fragment/DMSO); higher = less target engagement (more negative = stronger competition), active = hit call of the paper (q ≤ 0.05, log2 ratio ≤ -1)
# Conditions in all cases: compound concentration: 200 uM; treatment time: 3 h
# USP19 = target: T1, USP19 (UniProt O94966)
# T1 sequence (whole entry): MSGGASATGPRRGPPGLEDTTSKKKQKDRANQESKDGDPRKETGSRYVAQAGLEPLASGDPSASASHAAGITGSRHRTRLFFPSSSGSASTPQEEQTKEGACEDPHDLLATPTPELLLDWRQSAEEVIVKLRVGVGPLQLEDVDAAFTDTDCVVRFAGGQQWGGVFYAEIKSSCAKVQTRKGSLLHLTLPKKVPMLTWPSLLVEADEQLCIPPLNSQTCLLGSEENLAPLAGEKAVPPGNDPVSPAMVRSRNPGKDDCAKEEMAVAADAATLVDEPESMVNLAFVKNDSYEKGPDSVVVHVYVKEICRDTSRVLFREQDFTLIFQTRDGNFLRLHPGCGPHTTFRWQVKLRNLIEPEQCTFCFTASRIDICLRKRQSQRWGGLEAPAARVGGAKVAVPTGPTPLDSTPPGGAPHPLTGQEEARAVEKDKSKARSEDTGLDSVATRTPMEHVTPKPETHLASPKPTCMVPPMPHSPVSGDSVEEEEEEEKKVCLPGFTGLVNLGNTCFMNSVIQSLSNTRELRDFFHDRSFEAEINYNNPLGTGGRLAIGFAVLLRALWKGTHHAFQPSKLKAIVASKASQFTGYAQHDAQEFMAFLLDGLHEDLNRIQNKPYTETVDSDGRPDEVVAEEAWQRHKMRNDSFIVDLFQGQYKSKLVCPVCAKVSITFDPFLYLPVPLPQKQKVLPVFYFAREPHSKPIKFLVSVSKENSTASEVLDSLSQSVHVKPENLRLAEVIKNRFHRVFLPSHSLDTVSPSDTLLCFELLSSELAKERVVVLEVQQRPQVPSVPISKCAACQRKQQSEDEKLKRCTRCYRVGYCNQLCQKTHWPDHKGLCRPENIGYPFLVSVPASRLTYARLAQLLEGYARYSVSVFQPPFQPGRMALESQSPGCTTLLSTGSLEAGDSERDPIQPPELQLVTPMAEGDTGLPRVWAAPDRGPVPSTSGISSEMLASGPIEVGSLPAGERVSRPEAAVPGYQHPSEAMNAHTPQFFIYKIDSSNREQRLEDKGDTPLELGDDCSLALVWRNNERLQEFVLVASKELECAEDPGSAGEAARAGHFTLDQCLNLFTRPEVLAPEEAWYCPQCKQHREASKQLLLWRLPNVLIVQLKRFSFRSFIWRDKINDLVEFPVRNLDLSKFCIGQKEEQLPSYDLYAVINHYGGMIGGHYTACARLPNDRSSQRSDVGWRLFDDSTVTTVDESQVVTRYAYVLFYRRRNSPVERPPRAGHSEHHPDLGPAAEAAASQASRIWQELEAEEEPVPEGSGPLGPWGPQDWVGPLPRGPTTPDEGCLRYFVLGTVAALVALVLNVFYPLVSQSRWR
# How it was run: (§1)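 Triplicate samples of HEK293T lysate, 495 µg each, received fragment at 200 µM or vehicle for 3 h, followed by Biotin-Ahx-Ub-VS (0.5 µM final) for 1 h. After NeutrAvidin enrichment of labelled DUBs and LysC/trypsin digestion, peptides were run by diaPASEF LC-MS/MS. The values are average log2 fragment/vehicle ratios from global-median-normalised Spectronaut label-free quantities, tested by unpaired t-test on proteins having ≥2 unique peptides.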
# USP22 = target: T2, USP22 (UniProt Q9UPT9)
# T2 sequence (whole entry): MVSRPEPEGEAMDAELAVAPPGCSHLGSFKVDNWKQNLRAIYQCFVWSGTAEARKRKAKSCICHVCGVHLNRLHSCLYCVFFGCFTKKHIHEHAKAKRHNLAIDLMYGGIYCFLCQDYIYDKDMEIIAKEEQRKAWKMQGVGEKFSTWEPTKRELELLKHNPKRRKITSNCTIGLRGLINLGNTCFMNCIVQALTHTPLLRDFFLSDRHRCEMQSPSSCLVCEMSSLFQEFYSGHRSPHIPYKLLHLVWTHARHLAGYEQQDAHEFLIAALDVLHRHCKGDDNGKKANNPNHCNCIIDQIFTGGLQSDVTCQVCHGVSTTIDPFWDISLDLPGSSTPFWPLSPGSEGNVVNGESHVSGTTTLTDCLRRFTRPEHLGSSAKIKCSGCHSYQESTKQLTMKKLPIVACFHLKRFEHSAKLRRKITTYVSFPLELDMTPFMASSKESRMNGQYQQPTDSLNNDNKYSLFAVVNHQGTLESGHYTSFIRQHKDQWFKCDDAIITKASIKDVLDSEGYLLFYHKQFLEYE
# How it was run: as §1
# USP24 = USP24 (UniProt Q9UPU5)
# How it was run: as §1
# USP25 = target: T3, USP25 (UniProt Q9UHP3)
# T3 sequence (whole entry): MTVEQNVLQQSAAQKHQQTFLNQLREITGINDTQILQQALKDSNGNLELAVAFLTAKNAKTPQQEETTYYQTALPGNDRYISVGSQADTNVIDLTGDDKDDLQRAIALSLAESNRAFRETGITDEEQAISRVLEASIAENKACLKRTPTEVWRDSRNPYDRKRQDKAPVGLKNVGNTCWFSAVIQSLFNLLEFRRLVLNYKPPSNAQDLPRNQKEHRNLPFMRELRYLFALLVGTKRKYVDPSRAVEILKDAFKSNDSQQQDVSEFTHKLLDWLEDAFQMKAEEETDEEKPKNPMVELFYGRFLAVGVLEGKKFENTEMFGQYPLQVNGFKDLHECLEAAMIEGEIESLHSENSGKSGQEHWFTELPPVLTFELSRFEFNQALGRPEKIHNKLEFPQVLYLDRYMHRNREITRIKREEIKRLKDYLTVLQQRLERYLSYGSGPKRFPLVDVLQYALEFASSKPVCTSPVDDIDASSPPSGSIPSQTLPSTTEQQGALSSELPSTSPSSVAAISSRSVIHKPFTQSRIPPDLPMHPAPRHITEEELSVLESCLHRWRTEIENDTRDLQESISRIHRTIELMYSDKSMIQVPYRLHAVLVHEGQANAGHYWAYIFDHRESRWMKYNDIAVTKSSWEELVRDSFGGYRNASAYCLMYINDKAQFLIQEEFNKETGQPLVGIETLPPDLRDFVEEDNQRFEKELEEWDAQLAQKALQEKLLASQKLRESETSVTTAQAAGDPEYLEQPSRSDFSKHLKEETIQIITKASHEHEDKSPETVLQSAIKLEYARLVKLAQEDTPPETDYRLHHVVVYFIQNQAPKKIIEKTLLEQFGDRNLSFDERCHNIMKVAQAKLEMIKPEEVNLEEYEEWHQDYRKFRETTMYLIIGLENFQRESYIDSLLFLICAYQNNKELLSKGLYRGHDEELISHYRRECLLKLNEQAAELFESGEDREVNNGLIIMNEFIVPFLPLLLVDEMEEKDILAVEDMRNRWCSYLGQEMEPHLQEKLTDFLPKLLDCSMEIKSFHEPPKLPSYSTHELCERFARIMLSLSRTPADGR
# How it was run: as §1
# USP28 = target: T4, USP28 (UniProt Q96RU2)
# T4 sequence (whole entry): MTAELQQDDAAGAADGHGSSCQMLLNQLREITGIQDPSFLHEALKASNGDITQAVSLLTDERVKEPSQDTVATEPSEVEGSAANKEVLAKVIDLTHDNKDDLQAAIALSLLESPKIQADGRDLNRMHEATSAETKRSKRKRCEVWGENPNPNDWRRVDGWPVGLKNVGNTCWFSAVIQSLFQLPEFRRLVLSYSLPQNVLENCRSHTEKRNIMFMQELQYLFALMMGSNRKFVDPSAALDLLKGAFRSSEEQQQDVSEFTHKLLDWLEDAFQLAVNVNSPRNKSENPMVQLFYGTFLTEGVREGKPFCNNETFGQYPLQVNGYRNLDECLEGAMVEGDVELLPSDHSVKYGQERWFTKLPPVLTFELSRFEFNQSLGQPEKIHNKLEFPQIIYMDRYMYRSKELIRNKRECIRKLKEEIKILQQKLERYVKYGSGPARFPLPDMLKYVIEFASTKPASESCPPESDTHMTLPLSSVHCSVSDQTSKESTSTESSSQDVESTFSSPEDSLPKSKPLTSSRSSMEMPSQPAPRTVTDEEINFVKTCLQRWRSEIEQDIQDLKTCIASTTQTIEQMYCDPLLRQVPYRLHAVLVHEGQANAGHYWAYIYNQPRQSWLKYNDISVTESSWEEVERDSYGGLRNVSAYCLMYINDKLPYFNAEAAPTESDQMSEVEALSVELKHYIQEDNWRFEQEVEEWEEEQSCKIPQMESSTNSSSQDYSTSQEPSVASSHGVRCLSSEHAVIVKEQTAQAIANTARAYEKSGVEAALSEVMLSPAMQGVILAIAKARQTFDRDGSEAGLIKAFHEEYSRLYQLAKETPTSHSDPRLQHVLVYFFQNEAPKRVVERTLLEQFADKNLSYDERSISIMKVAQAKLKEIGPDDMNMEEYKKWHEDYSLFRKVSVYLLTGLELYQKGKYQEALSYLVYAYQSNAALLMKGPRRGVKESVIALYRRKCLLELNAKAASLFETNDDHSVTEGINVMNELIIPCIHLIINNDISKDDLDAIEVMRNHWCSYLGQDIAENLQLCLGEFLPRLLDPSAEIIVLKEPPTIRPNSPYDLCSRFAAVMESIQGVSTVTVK
# How it was run: as §1
# USP24, sequence (Q9UPU5 whole entry): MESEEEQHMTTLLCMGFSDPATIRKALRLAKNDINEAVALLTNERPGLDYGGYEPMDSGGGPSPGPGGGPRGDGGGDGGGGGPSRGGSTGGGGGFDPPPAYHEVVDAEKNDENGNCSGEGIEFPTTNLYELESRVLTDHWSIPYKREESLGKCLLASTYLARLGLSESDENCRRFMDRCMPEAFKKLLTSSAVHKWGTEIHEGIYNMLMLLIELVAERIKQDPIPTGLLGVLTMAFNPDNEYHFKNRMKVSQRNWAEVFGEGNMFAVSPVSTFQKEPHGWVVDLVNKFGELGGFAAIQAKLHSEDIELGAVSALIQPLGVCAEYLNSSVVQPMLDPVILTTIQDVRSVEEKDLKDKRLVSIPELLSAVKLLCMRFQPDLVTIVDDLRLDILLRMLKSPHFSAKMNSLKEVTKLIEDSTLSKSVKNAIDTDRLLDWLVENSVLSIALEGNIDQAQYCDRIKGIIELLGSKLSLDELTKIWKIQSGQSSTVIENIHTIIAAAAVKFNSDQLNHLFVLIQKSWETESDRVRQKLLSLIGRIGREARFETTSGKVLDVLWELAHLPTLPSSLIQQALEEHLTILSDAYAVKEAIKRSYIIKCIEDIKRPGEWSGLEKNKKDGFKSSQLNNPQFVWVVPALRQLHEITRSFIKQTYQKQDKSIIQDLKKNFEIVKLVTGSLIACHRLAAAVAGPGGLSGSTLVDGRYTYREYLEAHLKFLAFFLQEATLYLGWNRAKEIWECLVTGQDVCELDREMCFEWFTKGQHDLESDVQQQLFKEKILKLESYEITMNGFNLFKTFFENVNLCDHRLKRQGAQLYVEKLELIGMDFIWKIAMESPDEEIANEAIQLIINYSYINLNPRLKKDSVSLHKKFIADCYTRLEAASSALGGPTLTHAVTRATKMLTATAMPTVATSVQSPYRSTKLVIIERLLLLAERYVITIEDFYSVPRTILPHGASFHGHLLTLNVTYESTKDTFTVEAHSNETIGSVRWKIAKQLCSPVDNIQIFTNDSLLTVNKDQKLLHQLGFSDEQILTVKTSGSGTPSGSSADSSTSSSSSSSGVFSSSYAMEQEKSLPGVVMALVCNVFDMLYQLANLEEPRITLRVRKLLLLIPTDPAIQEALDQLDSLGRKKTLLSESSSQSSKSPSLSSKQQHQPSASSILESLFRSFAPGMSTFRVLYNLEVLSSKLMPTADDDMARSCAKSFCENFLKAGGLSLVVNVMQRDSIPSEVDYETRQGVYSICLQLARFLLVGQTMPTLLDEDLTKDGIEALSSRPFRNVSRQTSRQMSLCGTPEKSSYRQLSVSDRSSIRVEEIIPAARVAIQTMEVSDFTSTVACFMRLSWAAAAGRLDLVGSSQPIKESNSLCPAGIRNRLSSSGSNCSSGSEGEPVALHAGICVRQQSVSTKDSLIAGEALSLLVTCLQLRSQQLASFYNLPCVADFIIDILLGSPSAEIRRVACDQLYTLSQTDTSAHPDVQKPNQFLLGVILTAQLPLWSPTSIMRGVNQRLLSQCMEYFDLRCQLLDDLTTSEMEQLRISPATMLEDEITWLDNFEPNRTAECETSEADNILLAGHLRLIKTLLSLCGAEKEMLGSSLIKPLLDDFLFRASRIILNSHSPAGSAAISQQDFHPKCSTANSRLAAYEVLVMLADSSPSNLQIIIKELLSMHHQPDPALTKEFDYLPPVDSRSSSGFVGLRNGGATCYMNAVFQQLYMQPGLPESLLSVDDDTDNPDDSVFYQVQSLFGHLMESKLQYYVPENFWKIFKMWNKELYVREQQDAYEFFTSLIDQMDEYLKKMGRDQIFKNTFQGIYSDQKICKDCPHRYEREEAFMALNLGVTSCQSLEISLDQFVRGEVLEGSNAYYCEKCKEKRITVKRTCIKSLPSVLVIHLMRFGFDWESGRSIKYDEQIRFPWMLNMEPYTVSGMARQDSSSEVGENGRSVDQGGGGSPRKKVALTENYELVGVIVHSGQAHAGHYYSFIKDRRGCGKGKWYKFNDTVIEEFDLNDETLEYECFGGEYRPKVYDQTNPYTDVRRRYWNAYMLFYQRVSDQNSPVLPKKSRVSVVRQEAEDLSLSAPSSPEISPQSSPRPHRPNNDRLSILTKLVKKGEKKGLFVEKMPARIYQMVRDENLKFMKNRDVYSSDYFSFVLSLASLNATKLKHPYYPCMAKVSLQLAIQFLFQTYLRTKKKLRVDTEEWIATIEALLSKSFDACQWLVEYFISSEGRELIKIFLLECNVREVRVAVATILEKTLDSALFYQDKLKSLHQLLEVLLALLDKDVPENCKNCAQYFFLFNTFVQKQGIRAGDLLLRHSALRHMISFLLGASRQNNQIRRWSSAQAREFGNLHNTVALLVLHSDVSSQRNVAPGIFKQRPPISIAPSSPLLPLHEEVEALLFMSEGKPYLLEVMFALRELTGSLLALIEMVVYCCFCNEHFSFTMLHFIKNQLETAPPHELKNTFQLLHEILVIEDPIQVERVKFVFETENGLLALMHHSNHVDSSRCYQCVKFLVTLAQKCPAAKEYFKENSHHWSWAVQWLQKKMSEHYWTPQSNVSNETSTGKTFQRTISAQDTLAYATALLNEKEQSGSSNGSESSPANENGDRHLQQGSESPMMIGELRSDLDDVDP
smiles,measurement,setting,value
Cc1cc(NC(=O)CCl)n(-c2ccccc2)n1,log2 ratio of Biotin-Ahx-Ub-VS probe labelling,USP19,-0.106
same,log2 ratio of Biotin-Ahx-Ub-VS probe labelling,USP22,0.086
same,log2 ratio of Biotin-Ahx-Ub-VS probe labelling,USP24,-0.201
same,log2 ratio of Biotin-Ahx-Ub-VS probe labelling,USP25,-0.721
same,log2 ratio of Biotin-Ahx-Ub-VS probe labelling,USP28,-1.03 (active)
